Measurements as given in paper PMC7819943, “Rice protein-binding microarrays: a tool to detect cis-acting elements near promoter regions in rice”.
In all, about 35,000 sequences were measured (“fluorescence intensity (a.u.)”: median about 10,000, highest 2% from about 52,000 on). The list comes from a sample in which the highest values are over-represented; it also holds similar and randomly drawn sequences.

molecular target: T1, OsWOX13 (Oryza sativa, UniProt Q5QMM3 1-267); test: protein-binding microarray (RPBM); PBS, 2% BSA, 51.3 ng/ul salmon testes DNA, 50 uM zinc acetate, 200 nM TF, 25 C, 1 h; high values mean tight binding; conditions: protein: recombinant; tags: N-terminal polyhistidine and DsRed monomer fusion (pET32a); label: CyDye5-dUTP incorporated in the synthesized complementary strand; 3' TTTTT single-stranded linker to array surface; dsDNA, one strand shown
T1 sequence: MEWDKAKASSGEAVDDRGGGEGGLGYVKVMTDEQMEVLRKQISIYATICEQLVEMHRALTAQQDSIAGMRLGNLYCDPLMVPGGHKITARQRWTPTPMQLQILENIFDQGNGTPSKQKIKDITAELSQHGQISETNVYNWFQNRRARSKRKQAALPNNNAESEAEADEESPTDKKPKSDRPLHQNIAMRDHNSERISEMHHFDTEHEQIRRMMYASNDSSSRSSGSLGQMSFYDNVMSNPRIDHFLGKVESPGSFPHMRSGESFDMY
How it was run: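 For the binding signal, per-feature fluorescence intensity was read in arbitrary units on an Axon 4000B scanner. Before scanning, a 2% BSA-blocked custom Agilent array made double-stranded with Cy5-dUTP was washed after 1 h at 25 °C with 200 nM protein and 50 µM zinc acetate. The proteins were Ni–NTA-purified transcription factors with N-terminal polyhistidine and DsRed fusions, expressed in E. coli BL21-CodonPlus.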

| Sequence | binding signal |
| --- | --- |
| TTATATAGTTACCAAAATTTGACAGCAAACTAAATGTAGCCGGAGTCACCTAGTGCAG | 3680 fluorescence intensity (a.u.) |
| ATTTCAGATTGGGTTATTTGAGAGCTAAATTTCTAATGTACGGAGTCACCTAGTGCAG | 4680 fluorescence intensity (a.u.) |
| TTTAAATTTTAATGATCGGTGATTTTGTGCAGGGAAAACGCGGAGTCACCTAGTGCAG | 24200 fluorescence intensity (a.u.) |
| ACTTGTGTGATGTTTGGATTGATGCCAAAACTTGCCAAATCGGAGTCACCTAGTGCAG | 3930 fluorescence intensity (a.u.) |
| AAGCAATATAATTGTTTCTCTAATTAGGAGTTATACATGTCGGAGTCACCTAGTGCAG | 19000 fluorescence intensity (a.u.) |
| CTGATTGAAATTGAAAGTTTGATTGAAATTGAAACGATGCCGGAGTCACCTAGTGCAG | 65300 fluorescence intensity (a.u.) |
| TGTTGTTAGATGATAAAACATGATTAATATTTTATGCGTGCGGAGTCACCTAGTGCAG | 3610 fluorescence intensity (a.u.) |
| TTTTATAATGATACTTAATTAATCATGTGCTAATAATCACCGGAGTCACCTAGTGCAG | 9330 fluorescence intensity (a.u.) |
| CAAACTAGATTTGTTGCTAAATTGAATTGTTATGTCATTACGGAGTCACCTAGTGCAG | 22800 fluorescence intensity (a.u.) |
| AAATAAATTAATATAACTTATAAAGCAGCTTTTGTATAATCGGAGTCACCTAGTGCAG | 13600 fluorescence intensity (a.u.) |
| GTGCCATTAATTTTGACTACTACTTGTGTGTCCTATCAAACGGAGTCACCTAGTGCAG | 7280 fluorescence intensity (a.u.) |
| AAATTTTGAAATTGTTAATATGATATAAATGAGATATAGCCGGAGTCACCTAGTGCAG | 3970 fluorescence intensity (a.u.) |
| GAAATAGATTAATTATAGCTAAAACATTTTCTCGACCTTGCGGAGTCACCTAGTGCAG | 52800 fluorescence intensity (a.u.) |
| TTAGATTGGTTATAGATGAATTGGAGCTAGTAGTGGGTTGCGGAGTCACCTAGTGCAG | 56200 fluorescence intensity (a.u.) |
| GCCGGTGATTGGCGTGGCGTGGCGTGGCGTGGCGCGGTGTCGGAGTCACCTAGTGCAG | 52600 fluorescence intensity (a.u.) |
| TTGTTTGATTTGTTAGGGGTGGTAAGAGCAGCCTTGTATTCGGAGTCACCTAGTGCAG | 21000 fluorescence intensity (a.u.) |
| ACTAGTTAATCACGATTGATGGAAGCGGTTGATTGAATGACGGAGTCACCTAGTGCAG | 51400 fluorescence intensity (a.u.) |
| CATGAGTAAATCAATCAGGGATGGCAACATTCAGGTTTAGCGGAGTCACCTAGTGCAG | 12200 fluorescence intensity (a.u.) |
| CCATCTGATTAGAGATTTGATCCTATACCTTCCTAAACATCGGAGTCACCTAGTGCAG | 40700 fluorescence intensity (a.u.) |
| CTAGTAATAACACTGACATCAATTAGCAATTTAGCATCCGCGGAGTCACCTAGTGCAG | 13200 fluorescence intensity (a.u.) |
| AACAAATAAATTACTATTAGAGTAGGATGTTCGGCAAAGTCGGAGTCACCTAGTGCAG | 7390 fluorescence intensity (a.u.) |

| Sequence | binding signal |
| --- | --- |
| TTCTCATTTTATTTAATTTAAAAGTAATTTATTACATGTTCGGAGTCACCTAGTGCAG | 11600 fluorescence intensity (a.u.) |
| CGGAATTAATCTGATTATGTGAGTGAATTGGCATTTTGAACGGAGTCACCTAGTGCAG | 30700 fluorescence intensity (a.u.) |
| TTATAATTAGTATTTTCATTGTTGTTAGATGATAAAACATCGGAGTCACCTAGTGCAG | 17500 fluorescence intensity (a.u.) |
| CATGATTAGCCATAAGTGCTACAGTAACCCACATGTGCTACGGAGTCACCTAGTGCAG | 34300 fluorescence intensity (a.u.) |
| AAATTAAATAACATGTGATTATGGCATACTGTAAGTAGTACGGAGTCACCTAGTGCAG | 12000 fluorescence intensity (a.u.) |
| TACTAATGATTTTATGTAGAACATCATCACATATCTTATACGGAGTCACCTAGTGCAG | 15800 fluorescence intensity (a.u.) |
| GGGTGTGTAAGGGTAGGTGGAGGGGTGGGTGATGCGAGATCGGAGTCACCTAGTGCAG | 4470 fluorescence intensity (a.u.) |
| ATTGATTGACCGAGCGCACTACTCTTTATCTTTTCGATTGCGGAGTCACCTAGTGCAG | 64900 fluorescence intensity (a.u.) |
| TATGAATTGGCTATTAAATTGACTATAAATGATTTAGAGCCGGAGTCACCTAGTGCAG | 37200 fluorescence intensity (a.u.) |
| GATTTTGATAGGAATGTAAGTATAAAACAGAGGATTGTAACGGAGTCACCTAGTGCAG | 3360 fluorescence intensity (a.u.) |
| TACTAATCATAGACTAATTAGGCTCAAAAGATTCGTCTCACGGAGTCACCTAGTGCAG | 31300 fluorescence intensity (a.u.) |
| AACTAAAATTACATATGTAAATTTAGTTGATATGACATGTCGGAGTCACCTAGTGCAG | 24600 fluorescence intensity (a.u.) |
| ACTAATTGACTACTCCCTGAATTTAAAGTTGATGGTCAGTCGGAGTCACCTAGTGCAG | 61100 fluorescence intensity (a.u.) |
| GTAGTTCTTGATGTATTTCAATTAGAACCTTAATTTTCCACGGAGTCACCTAGTGCAG | 3390 fluorescence intensity (a.u.) |
| ACGTGATACATCTTGTTCTAGATTTGTTTAATTTAAGCCACGGAGTCACCTAGTGCAG | 3240 fluorescence intensity (a.u.) |
| GATATGATGGGTACAAACTGTTATAAACTAACATGTCTATCGGAGTCACCTAGTGCAG | 5970 fluorescence intensity (a.u.) |
| GTCTCGTAATTTTCTGTTGAACTATGTAATTGATTTCTTTCGGAGTCACCTAGTGCAG | 10500 fluorescence intensity (a.u.) |
| TATAACTAATTATTTAATCGTTAATAAGCTGTTCCGCTAACGGAGTCACCTAGTGCAG | 25600 fluorescence intensity (a.u.) |
| GTGCATTATCGATCATAATTAGCAGGTGAGAGATATTTAACGGAGTCACCTAGTGCAG | 4060 fluorescence intensity (a.u.) |
| TGGATGATTGGTGAGATAGGTGTTCCTTATAATTATAGGGCGGAGTCACCTAGTGCAG | 54800 fluorescence intensity (a.u.) |
| CTCAGATTTGATCAGTGGTAATTTCTCATGTAATCTCATTCGGAGTCACCTAGTGCAG | 10500 fluorescence intensity (a.u.) |
